Outcome and AC50 data for 39 compounds are collected here from PubChem BioAssay (EPA / NIEHS).

Molecules are shown by their SMILES. Records with an inconclusive call do not appear. The source holds several records for some structures; these can differ, active in one and inactive in another. Activity calls are given as the source filed them. How the source made its calls: active means hit-call score of the fitted dose curve at least 0.9, where 1 is the maximum; inconclusive means response in the unintended direction; inactive means score below 0.9.

Chain of Nuclear receptor subfamily 4 group A member 2 (Homo sapiens) (P43354 whole entry, looked up): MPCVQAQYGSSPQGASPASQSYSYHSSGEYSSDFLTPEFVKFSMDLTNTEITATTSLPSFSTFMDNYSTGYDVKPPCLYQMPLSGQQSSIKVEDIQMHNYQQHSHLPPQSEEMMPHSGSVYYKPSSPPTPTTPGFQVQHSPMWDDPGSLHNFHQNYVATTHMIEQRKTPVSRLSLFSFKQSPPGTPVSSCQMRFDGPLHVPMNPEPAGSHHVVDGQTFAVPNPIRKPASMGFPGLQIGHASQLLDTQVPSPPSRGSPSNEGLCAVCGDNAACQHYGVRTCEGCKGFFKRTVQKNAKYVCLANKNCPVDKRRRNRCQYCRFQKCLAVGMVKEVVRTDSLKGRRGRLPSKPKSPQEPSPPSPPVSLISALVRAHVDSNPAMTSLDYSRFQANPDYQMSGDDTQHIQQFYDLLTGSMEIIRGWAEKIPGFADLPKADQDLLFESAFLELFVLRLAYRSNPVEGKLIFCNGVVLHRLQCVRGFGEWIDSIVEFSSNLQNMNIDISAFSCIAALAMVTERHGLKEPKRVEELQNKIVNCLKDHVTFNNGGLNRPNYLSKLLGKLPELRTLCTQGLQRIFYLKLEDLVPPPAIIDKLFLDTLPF

The test concerns the target Nuclear receptor subfamily 4 group A member 2 (Homo sapiens) (UniProt P43354). In words: ATG_NURR1_TRANS: Attagene TRANS-FACTORIAL HepG2 Assay for human Nuclear Receptor Related Protein 1 (NURR1) (AID 2282985). Particulars: HepG2 Attagene TRANS reporter, mRNA readout. The protocol: ATG_TRANS is a cell-based, multiplexed-readout assay that uses HepG2, a human liver cell line, with measurements taken at 24 hours after chemical dosing in a 24-well plate.ATG_NURR1_TRANS is one of 30 assay component(s) measured or calculated from the ATG_TRANS assay. It is designed to make measurements of mRNA induction, a form of inducible reporter, as detected with fluorescence intensity signals by Reverse transcription polymerase chain reaction (RT-PCR) and Capillary electrophoresis technology.Data from the assay component ATG_NURR1_TRANS was analyzed into 1 assay endpoint. This assay endpoint, ATG_NURR1_TRANS, was analyzed in the positive analysis fitting direction relative to DMSO as the negative control and baseline of activity. Using a type of inducible reporter, measures of mRNA for gain-of-signal activity can be used to understand the reporter gene at the transcription factor-level as they relate to the gene NR4A2. Furthermore, this assay endpoint can be referred to as a primary readout, because this assay has produced multiple assay endpoints where this one serves a reporter gene function. To generalize the intended target to other relatable targets, this assay endpoint is annotated to the nuclear receptor intended target family, where the subfamily is orphan.
Human liver HepG2 cells are transiently transfected with multiple reporter transcription units (MRTUs) in 6-well plates using FuGene 6 reagent (Roche; 3 ml FuGene/1 mg DNA). The MRTU constructs are regulated by a cis-regulating element (promoter). […] A major difference between the CIS and TRANS system is that in CIS activities of endogenous TFs are measured, whereas the TRANS assay evaluates changes in activities of exogenous, chimeric NR-Gal4 proteins. […] At the end of 24 hour incubation, total RNA was isolated using TriZol reagent (Invitrogen). The isolated RNA is then reverse-transcribed using oligo(dT) primer and Mo-MLV reverse transcriptase (Invitrogen) with DNAse I (Ambion) treatment for 30 min. The one-tenth of the produced cDNA was amplified by PCR using Taq DNA polymerase (Invitrogen) and two reporter sequence-specific primers. The PCR products were fluorescently labeled by primer extension with 6-arboxyfluorescein (6-FAM) 5'-labeled reporter sequence-specific primer (2 min at 95 C, 20 s at 68 C and 10 min at 72 C) and these products were digested with 5U of HpaI (New England Biolabs) for 2h at 37 C. The fragments were purified using Qiaquick PCR columns (Qiagen), analyzed on an ABI 3130xL genetic analyzer (Applied Biosystems) with peak positions identified by using a set of X-rhodamine (ROX)-labeled MapMarker1000 molecular weight standards (BioVentures). The raw capillary electrophoresis data was processed using Attagraph software (Attagene).
In the case of `O=C1C[C@@H]2OCC=C3CN4CC[C@]56c7ccccc7N1[C@H]5[C@H]2[C@H]3C[C@H]46`, the compound was called inactive.
The term AC50 denotes the concentration at which the activity in the assay is half-maximal. Turning to `CC(C)(C)c1cc([N+](=O)[O-])cc(C(C)(C)C)c1O`, the AC50 was 12.4 µM (active).
For `CCOP(=S)(OCC)SCSc1cc(Cl)ccc1Cl`, the outcome was inactive.
On the same count and under the same terms, the value for `CCOP(=O)(OCC)SCCSCC` was “inactive”.
Same read-out and setting: with `CC(C)(c1ccccc1)c1cc(-n2nc3ccccc3n2)c(O)c(C(C)(C)c2ccccc2)c1` the entry was “inactive”.
For `CCOP(=O)(OCC)OC(=CCl)c1ccc(Cl)cc1Cl`, the AC50 was 100 µM (active).
`ClCc1ccccc1CCl`: the outcome was inactive.
On the same count and under the same terms, with `COC(F)(C(F)(F)C(F)(F)F)C(F)(C(F)(F)F)C(F)(F)F` (stereo not given) the entry was “inactive”; with `COP(=S)(OC)Oc1cc(Cl)c(I)cc1Cl`, “inactive”.
Still for that read-out and setting: the value for `O=C(NC(=O)c1c(F)cccc1F)Nc1cc(Cl)c(Oc2ncc(C(F)(F)F)cc2Cl)c(Cl)c1` was “inactive”; that for `OC[C@@H](O)[C@H]1O[C@@H]2O[C@H](C(Cl)(Cl)Cl)O[C@@H]2[C@H]1O` was “inactive”; that for `C=C(C)[C@@H]1CC=C(C=O)CC1` was “inactive”.
With `O=c1oc2ccccc2c(O)c1C(CC(O)c1ccc(-c2ccc(Br)cc2)cc1)c1ccccc1` (stereo not given), the result was inactive and the AC50 was 22.3 µM (active).
Turning to `O=C(Cc1ccccc1)OCCc1ccccc1`, the compound was called inactive.
On the same count and under the same terms, the value for `N#Cc1cccnc1` was “inactive”.
With `Cc1ccccc1OP(=O)(Oc1ccccc1C)Oc1ccccc1C`, the AC50 is 26.7 µM (active).
For `O=c1[nH]c(=O)n(Cl)c(=O)n1Cl`, the outcome was inactive.
Regarding `CCCSP(=S)(OCC)Oc1ccc(Cl)cc1Cl` (stereo not given), the compound was called inactive.
Take `O=C1c2ccccc2C(=O)C1C(=O)C(c1ccccc1)c1ccc(Cl)cc1` (stereo not given): the AC50 is 4.69 µM (active).
In the case of `C[C@@H]1O[C@@H](O[C@H]2C[C@@H](O)[C@]3(CO)[C@H]4[C@H](O)C[C@]5(C)[C@@H](C6=CC(=O)OC6)CC[C@]5(O)[C@@H]4CC[C@]3(O)C2)[C@H](O)[C@H](O)[C@H]1O`, the result was inactive.
Regarding `OCC(c1ccc(Cl)cc1)c1ccc(Cl)cc1`, the half-maximal activity concentration (AC50) was 46.3 µM (active).
`CC(C)CC(C)(c1ccc(O)cc1)c1ccc(O)cc1`: the compound was called inactive.
On the same count and under the same terms, the value for `CNC(=O)N(C)c1nc2ccccc2s1` was “inactive”; that for `CC(c1ccc(O)cc1)c1ccc(O)cc1` was “inactive”.
The same measure, in the same setting: the value for `C=C(C)C(=O)OCCCCOC(=O)C(=C)C` was “inactive”; that for `CCCCCCCCCCCCOS(=O)(=O)O` was “inactive”; that for `O=S1(=O)OC(c2cc(Br)c(O)c(Br)c2)(c2cc(Br)c(O)c(Br)c2)c2ccccc21` was “inactive”.
For the compound `[F][Sn]([c]1ccccc1)([c]1ccccc1)[c]1ccccc1`, the AC50 is 0.00363 µM (active).
For the compound `CCCCOC(=O)COC(=O)c1ccccc1C(=O)OCCCC`, the result was inactive.
For `Cc1ccccc1OP(=O)(Oc1ccccc1)Oc1ccccc1`, the AC50 was 25.2 µM (active).
On to `CN(C)c1ccc(N=O)cc1`, for which the compound was classed as inactive.
`c1ccc(-c2cccc(-c3ccccc3)c2)cc1`: the concentration at half-maximal activity (AC50) is 27.8 µM (active).
Take `CC(C=O)Cc1ccc2c(c1)OCO2` (stereo not given): the outcome was inactive.
Same read-out and setting: the value for `O=c1[nH]c2ccccc2n1C1CCN(CCCC(c2ccc(F)cc2)c2ccc(F)cc2)CC1` was “inactive”; that for `CCOC(=O)CC(=O)CCl` was “inactive”; that for `O=C(CCl)Nc1ccccc1` was “inactive”.
In the case of `O=C(Nc1ccc(Br)cc1)c1cc(Br)cc(Br)c1O`, the compound was classed as inactive.
Still for that read-out and setting: the value for `C=CC(Cl)CCl` (stereo not given) was “inactive”; that for `OC(Cc1ccccc1Cl)(Cn1[nH]cnc1=S)C1(Cl)CC1` (stereo not given) was “inactive”.
